Laboratory results as given in PubChem BioAssay AID1159580 (chemical genetic matrix, 2015).
Where “and” joins values, the source holds several entries; their conditions need not be identical. Equal values may be shown once. Out of some 5,500 compounds screened, about 2,000 (36%) were called active. Another 18% or so got no clear call; they are omitted. Cut-off read from the data, not from the text of the source: active = normalized growth mostly below about 0.91 (no sharp cut-off); inconclusive = no clear call, values can overlap the other calls; inactive = mostly above about 0.92. Some of the results follow.

Assay: chemical genetic growth profiling, strain panel (AID 1159580);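 note: tested at 20 µM; growth read once vehicle control cultures reached saturation at 30 °C; 1 = growth at the plate median or of vehicle wells; lower values mean less growth of the strain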
Details: S. cerevisiae deletion strains, growth OD

Measured: normalized growth

CN(C)CCCN1c2ccccc2CCc2ccccc21
inactive: locus YAL013W, strain DEP1, stronger effect = lower value 1.01 and 0.974 | locus YAL021C, strain ccr4, stronger effect = lower value 0.965 | locus YAL026C, strain drs2, stronger effect = lower value 1 | locus YAL030W, strain snc1, stronger effect = lower value 1 | locus YAL040C, strain CLN3, stronger effect = lower value 1.05 | locus YBL061C, strain skt5, stronger effect = lower value 1 | locus YBR009C, strain hhf1, stronger effect = lower value 0.995 | locus YBR021W, strain FUR4, stronger effect = lower value 0.997 | locus YBR023C, strain chs3, stronger effect = lower value 1 | locus YBR171W, strain sec66, stronger effect = lower value 1.01 | locus YBR229C, strain ROT2, stronger effect = lower value 1 | locus YBR231C, strain swc5, stronger effect = lower value 1 | locus YBR279W, strain paf1, stronger effect = lower value 1 | locus YCL011C, strain gbp2, stronger effect = lower value 1.01 | locus YCL016C, strain dcc1, stronger effect = lower value 0.994 | locus YCL029C, strain bik1, stronger effect = lower value 1 | locus YCL061C, strain MRC1 (second series), stronger effect = lower value 1 | locus YCL061C, strain MRC1, stronger effect = lower value 0.997 | locus YCL069W, strain vba3, stronger effect = lower value 1 | locus YCR088W, strain abp1, stronger effect = lower value 1.01 | locus YDL005C, strain med2, stronger effect = lower value 1.01 | locus YDL035C, strain GPR1, stronger effect = lower value 1.03 | locus YDL040C, strain nat1, stronger effect = lower value 1 | locus YDL074C, strain BRE1, stronger effect = lower value 1.02 | locus YDL101C, strain DUN1, stronger effect = lower value 1.03 | locus YDL134C, strain PPH21, stronger effect = lower value 1.03 | locus YDL185W, strain tfp1, stronger effect = lower value 0.993 | locus YDL192W, strain arf1, stronger effect = lower value 0.992 | locus YDR001C, strain nth1, stronger effect = lower value 1.01 | locus YDR069C, strain doa4, stronger effect = lower value 0.994 | locus YDR101C, strain arx1, stronger effect = lower value 0.998 | locus YDR137W, strain rgp1, stronger effect = lower value 1.1 | locus YDR150W, strain NUM1, stronger effect = lower value 1.01 | locus YDR159W, strain sac3, stronger effect = lower value 1 | locus YDR162C, strain NBP2, stronger effect = lower value 1.01 | locus YDR195W, strain ref2 1.02 | locus YDR297W, strain sur2, stronger effect = lower value 0.996 | locus YDR318W, strain mcm21, stronger effect = lower value 0.994 | locus YDR334W, strain swr1, stronger effect = lower value 1.01 | locus YDR335W, strain msn5, stronger effect = lower value 1.01 | locus YDR363W, strain ESC2, stronger effect = lower value 0.964 | locus YDR388W, stronger effect = lower value 0.995 | locus YDR392W, strain spt3, stronger effect = lower value 1.01 | locus YDR502C, strain sam2, stronger effect = lower value 0.993 | locus YEL003W, strain gim4, stronger effect = lower value 1 | locus YEL037C, strain rad23, stronger effect = lower value 1 | locus YEL061C, strain CIN8 (second series), stronger effect = lower value 1.03 | locus YEL061C, strain CIN8, stronger effect = lower value 1.01 | locus YER002W, strain NOP16, stronger effect = lower value 1.01 | locus YER015W, strain faa2, stronger effect = lower value 0.993 | locus YER016W, strain bim1, stronger effect = lower value 1.01 | locus YER110C, stronger effect = lower value 0.988 | locus YER111C, strain swi4, stronger effect = lower value 0.99 | locus YER155C, strain BEM2 (second series), stronger effect = lower value 0.975 | locus YER155C, strain BEM2, stronger effect = lower value 1 | locus YER167W, strain BCK2, stronger effect = lower value 1.01 | locus YFR010W, strain ubp6, stronger effect = lower value 1.01 | locus YGL078C, strain dbp3, stronger effect = lower value 0.972 | locus YGL086W, strain mad1, stronger effect = lower value 1.01 | locus YGL167C, strain pmr1, stronger effect = lower value 1.01 | locus YGL173C, strain kem1, stronger effect = lower value 0.991 | locus YGL227W, strain vid30, stronger effect = lower value 1 | locus YGL240W, strain doc1, stronger effect = lower value 1 | locus YGL248W, strain PDE1, stronger effect = lower value 1.01 | locus YGL253W, strain hxk2, stronger effect = lower value 1.02 | locus YGR078C, strain PAC10, stronger effect = lower value 1 and 0.981 | locus YGR135W, strain pre9, stronger effect = lower value 0.958 | locus YGR229C, strain SMI1, stronger effect = lower value 1 and 0.978 | locus YGR252W, strain gcn5, stronger effect = lower value 0.942 | locus YHR013C, strain ard1, stronger effect = lower value 0.947 | locus YHR027C, strain rpn1, stronger effect = lower value 1.01 | locus YHR030C, strain SLT2, stronger effect = lower value 1 and 0.993 | locus YHR079C, strain IRE1 (second series), stronger effect = lower value 0.989 | locus YHR079C, strain IRE1, stronger effect = lower value 1.01 | locus YHR094C, strain hxt1, stronger effect = lower value 0.978 | locus YHR129C, strain ARP1, stronger effect = lower value 1.01 | locus YHR142W, strain chs7, stronger effect = lower value 1.02 | locus YHR200W, strain rpn10, stronger effect = lower value 1 | locus YIL066C, strain RNR3, stronger effect = lower value 1.01 | locus YIL073C, strain SPO22, stronger effect = lower value 1 | locus YIL125W, strain kgd1, stronger effect = lower value 0.995 | locus YIR030C, strain dcg1, stronger effect = lower value 0.984 | locus YJL092W, strain hpr5, stronger effect = lower value 1.01 | locus YJL095W, strain BCK1 (second series), stronger effect = lower value 0.996 | locus YJL095W, strain BCK1, stronger effect = lower value 0.997 and 0.998 | locus YJL115W, strain asf1, stronger effect = lower value 1.01 | locus YJL129C, strain trk1, stronger effect = lower value 0.995 | locus YJL134W, strain LCB3, stronger effect = lower value 1.01 | locus YJL154C, strain vps35, stronger effect = lower value 1.02 | locus YJL164C, strain tpk1, stronger effect = lower value 1 | locus YJL166W, strain qcr8, stronger effect = lower value 1.02 | locus YJL168C, strain set2, stronger effect = lower value 0.984 | locus YJL187C, strain SWE1 (second series), stronger effect = lower value 1.01 | locus YJR043C, strain POL32, stronger effect = lower value 1.03 | locus YJR066W, strain TOR1, stronger effect = lower value 0.923
